# The supplement of paper PMC10105736
# Unmarked numbers belong to inactive results.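 Rule for the calls: active = MAPPIT score above the 99th percentile of random reference set scores in the same batch; inactive = at or below it.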
# Legend:
# Assay in all cases: MAPPIT interaction score (arbitrary units); higher = stronger binary interaction signal, active = hit call of the paper
# CG15347 = conditions: MAPPIT configuration: N-C; pair source set: screen_3
# CG15443 = conditions: MAPPIT configuration: N-N; pair source set: Curagen_low_conf
# Gs1 = conditions: MAPPIT configuration: N-N; pair source set: DPIM
# Mpp6 = conditions: MAPPIT configuration: N-N; pair source set: DPIM
# CG15482 = conditions: MAPPIT configuration: N-N; pair source set: screen_1
# CG33096 = conditions: MAPPIT configuration: N-N; pair source set: Finley_Y2H
# CG15514 = conditions: MAPPIT configuration: N-N
# CG1532 = conditions: MAPPIT configuration: N-N; pair source set: Finley_Y2H
# CG7560 = conditions: MAPPIT configuration: N-N; pair source set: Finley_Y2H
# CG15369 = conditions: MAPPIT configuration: N-N; pair source set: Finley_Y2H
# CG32548 = conditions: MAPPIT configuration: N-N; pair source set: Finley_Y2H
# CG15449 = conditions: MAPPIT configuration: N-N; pair source set: Finley_Y2H
# CG5946 = conditions: MAPPIT configuration: N-N; pair source set: Finley_Y2H
# PHDP = conditions: MAPPIT configuration: N-N; pair source set: Finley_Y2H
# Prim2 = conditions: MAPPIT configuration: N-N; pair source set: Finley_Y2H
# 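Note: HEK293T cells with Epo stimulation, STAT-responsive firefly luciferase reporter, fold induction versus unstimulated cells divided by the larger fold induction of two negative controls lacking either bait or prey.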
binder,measurement,setting,value
Nep3 (protein) MTRYKQTEFTEDDSSSIGGIQLNEATGHTGMQIRYHTARATWNWRSRNKTEKWLLITTFVMAITIFTLLIVLFTDGGSSDATKHVLHVQPHQKDCPSGNELPCLNKHCIFASSEILKSIDVTVDPCDDFYGYSCNQWIKNNPIPEGKSTWGTFGKLEQMNQLIIRNVLEKPAKSFKSDAERKAKVYYESCLDADEHMEKLGAKPMNDLLLQIGGWNVTKSGYNVANWTMGHTLKILHNKYNFNCLFGWAIGEDDKNSSRHVIQIDQGGLTLPTADYYNNKTDNHRKVLNEYIEYMTKVCVLLGANESDARAQMIGVINFEKKLANITIPLEDRRNEEAMYHPMQLRQLSKLAPFLNWTDHFDNAMQMVGRRVTDDEVVVVYAPDFLKNLSDIILKMEQTEEGKITLNNYLVWQAVRTLTSCLSKPFRDAYKGVRKALMGSDGGEEIWRYCVSDTNNVVGFAVGAIFVRQAFHGESKPAAEQMIAEIREAFKMNLQNLTWVDKQTREKAIEKANQISDMIGFPDYILDPVELDKKYAELNITPNAYFENNIQVAIYNLKSNLKRLDQPVNKTNWGMTPQTVNAYYTPTKNQIVFPAGILQTPFFDINNPKSLNFGAMGVVMGHELTHAFDDQGREYDKFGNINRWWDSKSIERFNEKSECIARQYSGYKMNGRTLNGKQTLGENIADNGGLKAAYHAYQRTKSDRDVDILKLPGLNLTHSQLFFVSFAQVWCSSTTDETNLLQMEKDPHSPSQFRVIGTLSNMKEFAEVFQCKPGKRMNPTEKCEVW,MAPPIT interaction score,CG15347,-1.12
eEF5 (protein) MAELDDQFETTDSGASTTYPMQCSALRKNGFVMLKSRPCKIVEMSTSKTGKHGHAKVHMVGIDIFSNKKYEDICPSTHNMDVPNVKREDLQLIAISDDSFLTLMTESGDLREDLKVPEGELGEQLRLDFDSGKDLLCTVLKACGEECVIAIKTNTALDK,MAPPIT interaction score,CG15443,0.896
same,MAPPIT interaction score,Gs1,0.522
same,MAPPIT interaction score,Mpp6,-0.193
trbd (protein) MCDTKDDAQKWKCETCTYENYPSSLKCTMCQASKPLLNEDIFRLSPAQESCTVAEEAAAVEVAVMSPTPSSTCYSLQPQSQARQSNVADSEKWPCKVCTYLNWPRSLRCVQCCTKRGGEAIERGKKDMDNEADGDRAGEALQALRISGSEENLANKPVQLIGATASHRLSLSRGIDDATHLNNLANASHNQSQSQHRQPVLQQQMQLQLQPQQQRESSSSAAVPPQQQKQCYVSKWACNSCTYENWPRSIKCSMCGKTREREISGSQNDLHASSSLNSQEENQQQLQQPNVDTVSVNNSFNKKHIYQLGSSETINNCDTLQERQERRQRQIRRQVDWQWLNACLGVVENNYSAVEAYLSCGGNPARSLTSTEIAALNRNSAFDVGHTLIHLAIRFHREEMLPMLLDQISGSGPGIKRVPSYVAPDLAADIRRHFANTLRLRKSGLPCHYVQKHATFALPAEIEELPIPIQEQLYDELLDRDAQKQLETPPPALNWSLEITARLSSRMFVLWNRSAGDCLLDSAMQATWGVFDRDNILRRALADTLHQCGHVFFTRWKEYEMLQASMLHFTLEDSQFEEDWSTLLSLAGQPGSSLEQLHIFALAHILRRPIIVYGVKYVKSFRGEDIGYARFEGVYLPLFWDQNFCTKSPIALGYTRGHFSALVPMEPFTRIDGRRDDVEDVTYLPLMDCELKLLPIHFLTQSEVGNEESMMRQWLDVCVTDGGLLVAQQKLSKRPLLVAQMLEEWLNHYRRIAQVITAPFIRRPQITHYSSDGDSDEE,MAPPIT interaction score,CG15482,-0.138
same,MAPPIT interaction score,CG33096,0.0624
Spt6 (protein) MAEFLDSEAEESEEEEELDVNERKRLKKLKAAVSDSSEEEEDDEERLREELKDLIDDNPIEEDDGSGYDSDGVGSGKKRKKHEDDDLDDRLEDDDYDLIEENLGVKVERRKRFKRLRRIHDNESDGEEQHVDEGLVREQIAEQLFDENDESIGHRSERSHREADDYDDVDTESDADDFIVDDNGRPIAEKKKKRRPIFTDASLQEGQDIFGVDFDYDDFSKYEEDDYEDDSEGDEYDEDLGVGDDTRVKKKKALKKKVVKKTIFDIYEPSELKRGHFTDMDNEIRKTDIPERMQLREVPVTPVPEGSDELDLEAEWIYKYAFCKHTVSEQEKPESREKMRKPPTTVNKIKQTLEFIRNQQLEVPFIAFYRKEYVKPELNIDDLWKVYYYDGIWCQLNERKRKLKVLFEKMRQFQLDTLCADTDQPVPDDVRLILDSDFERLADVQSMEELKDVHMYFLLNYSHELPRMQAEQRRKAIQERREAKARRQAAAAENGDDAAEAIVVPEPEDDDDPELIDYQLKQASNSSPYAVFRKAGICGFAKHFGLTPEQYAENLRDNYQRNEITQESIGPTELAKQYLSPRFMTTDEVIHAAKYVVARQLAQEPLLRKTMREVYFDRARINIRPTKNGMVLIDENSPVYSMKYVAKKPVSDLFGDQFIKLMMAEEEKLLEITFLEEFEGNACANGTPGDYVEESKALYQLDQFAKHVQEWNKLRAECVQLALQKWVIPDLIKELRSTLHEEAQQFVLRSCTGKLYKWLKVAPYKPQLPPDFGYEEWSTLRGIRVLGLAYDPDHSVAAFCAVTTVEGDISDYLRLPNILKRKNSYNLEEKAQKLADLRKLSDFIKMKKPHIVVIGAESRDAQNIQADIKEILHELETSEQFPPIEVEIIDNELAKIYANSKKGESDFKEYPPLLKQAASLARKMQDPLVEYSQLCDADDEILCLRYHPLQERVPREQLLEQLSLQFINRTSEVGLDINLMVQNSRTINLLQYICGLGPRKGQALLKLLKQSNQRLENRTQLVTVCHLGPRVFINCSGFIKIDTSSLGDSTEAYVEVLDGSRVHPETYEWARKMAIDAMEYDDEETNPAGALEEILESPERLKDLDLDAFAVELERQGFGSKSITLYDIRNELSCLYKDYRTPYTKPSAEELFDMLTKETPDSFYVGKCVTAMVTGFTYRRPQGDQLDSANPVRLDSNESWQCPFCHKDDFPELSEVWNHFDANACPGQPSGVRVRLENGLPGFIHIKNLSDRQVRNPEERVRVSQMIHVRIIKIDIDRFSVECSSRTADLKDVNNEWRPRRDNYYDYVTEEQDNRKVSDAKARALKRKIYARRVIAHPSFFNKSYAEVVAMLAEADQGEVALRPSSKSKDHLTATWKVADDIFQHIDVREEGKENDFSLGRSLWIGTEEFEDLDEIIARHIMPMALAARELIQYKYYKPNMVTGDENERDVMEKLLREEKANDPKKIHYFFTASRAMPGKFLLSYLPKTKVRHEYVTVMPEGYRFRGQIFDTVNSLLRWFKEHWLDPTATPASASASNLTPLHLMRPPPTISSSSQTSLGPQAPYSVTGSVTGGTPRSGISSAVGGGGSSAYSITQSITGYGTSGSSAPGAGVSSSHYGSSSTPSFGAINTPYTPSGQTPFMTPYTPHASQTPRYGHNVPSPSSQSSSSQRHHYGSSSGTGSTPRYHDMGGGGGGGVGGGGGSNAYSMQPHHQQRAKENLDWQLANDAWARRRPQQHQSHQSYHAQQQHHHSQQQPHMGMSMNMGITMSLGRGTGGGGGGGYGSTPVNDYSTGGGHNRGMSSKASVRSTPRTNASPHSMNLGDATPLYDEN,MAPPIT interaction score,CG15514; pair source set: screen_1,2.16
same,MAPPIT interaction score,CG15514; pair source set: screen_2,1.63
sel (protein) MLTKALILFGLLALAQGYSFTSREVKCHVCKAVVTELEEAIAKEDPHKMADVSGFRLDAQGNSISKKVRLVKSEMFLTELMEKICEKMDDYLKATYKSNGKFTLLKMIINGQMNPDSSLVDFVQDGDLNKSLGHFCNEVLEDNDEIFVKAFQAEELGNDLDIKICSEQASYCDESPVQEEYDFDGKEEL,MAPPIT interaction score,CG1532,-0.121
same,MAPPIT interaction score,CG7560,0.327
Gel (protein) MDASGAATMAVLSSLLVFLALSSSLCSAGTLNARPAFPVQSGEIQPSGQNSKQAARRVMHPSFANAGRTPGLEIWRIENFEPVIYPKTNYGKFYTGDSFIVLNTIENKKDKKLSWDVHFWLGLETSTDEAGAAAILTVQLDDLLNGGPVQHREVQDHESQLFLSYFKNGIRYEQGGVGTGFKHVETNAQGETRLFQVKGKRNVRVRQVNLSVSSMNTGDCFILDAGSDIYVYVGSQAKRVEKLKAISAANQIRDQDHNGRARVQIVDDFSTDADKQHFFDVLGSGSADQVPDESTADEDSAFERTDAAAVSLYKVSDASGKLKVDIIGQKPLTQAMLDTRECFILDTGSGIFVWVGKGATQKEKTDAMAKAQEFLRTKKYPAWTQIHRIVEGSESAPFKQYFDTWRDAGMSHSRLIRSALGIGSDELLNDDEIDSVVTQLKKSGGRAFGFMPDHGQNVIETITQYVAKPGSDEIVVSTVPFDEKLPLLGFASYVLTYNYEANNGDTGSLTYVWHGVKASAAARKRAFEEGLVGSKDGLLVQTNQGHEPRHFYKIFKGKLLTSFTALPVTAQLFRIRGTVESDVHASEVAADSSSLASSDAFVLHSGKSHKIYIWNGLGASAFEKQAAVDRFSDYWDDVELEQVEEGAEPDEFWEELNGEGQYDRSLGDDGAPLLESRLFHCHLSSGGFLKVEEVAQYEQEDLDSDDIMLLDAGDEIYLWVGYGVSEEENGKLLDTAKLYFNLEPTARSFDTVSIIRVPQGKEPRVFKRMFPNWDDNYWQNQPSYEDMKQLVIDANNEV,MAPPIT interaction score,CG15369,0.935
same,MAPPIT interaction score,CG32548,0.0886
aph-1 (protein) MTLPEFFGCTFIAFGPPFALFVFTIANDPVRIIILIAAAFFWLLSLLISSLWYALIPLKEFLAFGVVFSVCFQEAFRYIIYRILRSTEQGLHAVAEDTRVTDNKHILAYVSGLGFGIISGMFALVNVLADMSGPGTMGLKGGTELFFVTSAAQALSIILLHTFWSVIFFNAFDTNNYIHIGYVVFSHLFVSLITLLNANELYTTTLLINYLVTILTGVLAFRVAGGTSRSFRKFITCQ,MAPPIT interaction score,CG15347,3.73
RhoGAP68F (protein) MDAHSRFAPRLPGPAINPIVDNSDEPQPSLSDLHDFEPKLEFDDTELLAPSPLEKDVMVGDFVLAEDPELEPEEDVNPLEDDFEDQLREQSENFQTPRNKCDFLGTDKQGRHIFGIYASRFPEKSQLEGFVREIIKEIEPFVENDYILVYFHQGLKEDNKPSAQFLWNSYKELDRNFRKNLKTLYVVHPTWFIRVIWNFFSPFISDKFRKKLVYISSLDELRQALGLNKLKLPDNICDLDDKLNPSRKPSTPPPSSNINASRQQQHKMATTHQFGVPLKFIVMNSPCLNSIPPIVRKCVDSLSITGVIDTEGIFRRSGNHSEIMALKERVNRGEDVDLKSVNVHVIAGLLKSFLRDLAEPLLTFELYEDVTGFLDWPKEERSRNVTQLIREKLPEENYELFKYIVEFLVRVMDCEDLNKMTSSNLAIVFGPNFLWSRSTSTSLEEIAPINAFVDFVLQNHKDIYLIDVNQRTVSVD,MAPPIT interaction score,CG15449,0.0825
same,MAPPIT interaction score,CG5946,0.206
same,MAPPIT interaction score,PHDP,0.248
same,MAPPIT interaction score,Prim2,3.38 (active)
